The values below come from PubChem BioAssay (EPA / NIEHS).

SMILES strings stand for the structures. Activity calls are given as the source filed them. Rule for the calls: active = hit-call score of the fitted dose curve at least 0.9, where 1 is the maximum; inactive = score below 0.9.

Read-out in this test: Interleukin-8 (IL8), CXCL8 (gene 3576)
As to the kind of experiment: BSK_3C_IL8: BioMAP Diversity Plus: 3C Assay for Interleukin-8 (IL8) Biomarker Activity (AID 2283020). The following applies: primary human endothelial cells (HUVEC); actives raise or lower the signal. As for the experimental part:
BSK_3C is a cell-based, multiplexed-readout assay that uses umbilical vein endothelium, a human vascular primary cell, with measurements taken at 24 hours after chemical dosing in a 96-well plate.BSK_3C_IL8 is an assay component measured in the BSK_3C assay. It measures IL-8 antibody related to regulation of gene expression using ELISA technology.Data from the assay component BSK_3C_IL8 was analyzed into 1 assay endpoint. This assay endpoint, BSK_3C_IL8, was analyzed with bidirectional fitting relative to DMSO as the negative control and baseline of activity. Using a type of binding reporter, gain or loss-of-signal activity can be used to understand changes in the signaling as they relate to the gene CXCL8. Furthermore, this assay endpoint can be referred to as a primary readout, because this assay has produced multiple assay endpoints where this one serves a signaling function. To generalize the intended target to other relatable targets, this assay endpoint is annotated to the cytokine intended target family, where the subfamily is interleukins.
The levels of cell surface (or secreted, indicated by the prefix "s") biomarker endpoints were measured by ELISA. Overt cytotoxicity to cells in confluent adherent cultures (all systems other than the BT system) was assessed by measuring total protein levels using sulforhodamine B (SRB) staining in parallel cultures at the time of biomarker measurements, indicated as SRB endpoints. For proliferation assays for adherent cell types, individual cell types are cultured at sub-confluence and relative cell numbers quantified by SRB staining at time points optimized for each system (48 h: 3C and CASM3C systems; 72 h: BT and HDF3CGF systems; 96 h: SAg system). SRB was performed by staining cells with 0.1% SRB after fixation with 10% TCA and reading wells at 560 nm.Viability and proliferation of PBMC (T cells) was quantified by Alamar Blue reduction for the SAg and BT systems. For PBMC viability (referred to as PBMC Cytotoxicity within the assay endpoint names), cells were plated (75,000/well in a 96-well plate) and then chemical samples added for 1 h before addition of activators, SEB and TSST-1 (20 ng/mL final concentration each). Cells were incubated for 90 h. Then, Alamar Blue (20 uL/well) (Invitrogen, Cat DAL1100) was added for 6 h, and the plates were read with a fluorescence microplate reader at 546/580 nm (excitation/emission). For PBMC proliferation, cells were plated and activated as above but incubated for only 16 h prior to addition of Alamar Blue. Plates were read after 6 h.
Regarding `CC(C)=CCC/C(C)=C\CO`, the result was inactive.
Still for that read-out and setting: the value for `Nc1nc2ncc(CNc3ccc(C(=O)N[C@@H](CCC(=O)O)C(=O)O)cc3)nc2c(=O)[nH]1` was “inactive”; that for `COC(=O)c1ccccc1O` was “inactive”; that for `COCCOc1cc2cc(C(=O)NC3CCN(C(C)C)CC3)n(CC(=O)Nc3ccc(Cl)cn3)c2cn1` was “inactive”.
By AC50 is commonly meant the midpoint of the concentration-response curve, whichever way the signal moves. As to `CNS(=O)(=O)c1cc(C(=O)N2CCC(CCN3C4CCC3CC(n3c(C)nc5ccccc53)C4)(c3cccc(F)c3)CC2)c(Cl)cc1F` (stereo not given), the AC50 is 29.4 µM (active).
`CCOC(=O)CC(CC(=O)OCC)(OC(C)=O)C(=O)OCC`: the result was inactive.
Still for that read-out and setting: under `O=c1[nH]c2ccc(S(=O)CCN3CCC(Cc4ccc(F)cc4)CC3)cc2o1` (stereo not given) stands “inactive”.
For `C=CCCCCCCCCC(=O)O`, the result was inactive.
On the same count and under the same terms, under `O=C1CCC(N2C(=O)c3ccccc3C2=O)C(=O)N1` (stereo not given) stands “inactive”.
Same read-out and setting: under `O=C(OC[C@H]1O[C@@H](OC(=O)c2cc(O)c(O)c(OC(=O)c3cc(O)c(O)c(O)c3)c2)[C@H](OC(=O)c2cc(O)c(O)c(OC(=O)c3cc(O)c(O)c(O)c3)c2)[C@@H](OC(=O)c2cc(O)c(O)c(OC(=O)c3cc(O)c(O)c(O)c3)c2)[C@@H]1OC(=O)c1cc(O)c(O)c(OC(=O)c2cc(O)c(O)c(O)c2)c1)c1cc(O)c(O)c(OC(=O)c2cc(O)c(O)c(O)c2)c1` stands “inactive”; under `Cn1cnc([N+](=O)[O-])c1Sc1ncnc2nc[nH]c12`, “inactive”; under `O=C(O)CCN(C1(C(=O)NO)CCCC1)S(=O)(=O)c1ccc(Oc2ccc(F)cc2)cc1`, “inactive”.
Same read-out and setting: under `C1N2CN3CN1CN(C2)C3` stands “inactive”; under `CC(C)=CCCC(C)=CC=O`, “inactive”.
Turning to `CCOc1cccc(-n2cc(C(=O)N3CCN(c4cc(C(=O)O)c5ccccc5c4)CC3)nc2-c2ccc(C)cc2)c1`, the AC50 was 11.9 µM (active).
For the compound `On1ccccc1=S`, the outcome was inactive.
As for `CC(C)CCCCCCOC(=O)c1ccc(C(=O)OCCCCCCC(C)C)c(C(=O)OCCCCCCC(C)C)c1`, the result was inactive.
The same measure, in the same setting: the value for `CC(=O)OCCC(C)C` was “inactive”; that for `CCCN(C1CCN(C(=O)C2CCNCC2)CC1)[C@@H]1CCc2ccc(OC)cc2C1` was “inactive”; that for `CCOCCO` was “inactive”.
For `Cc1ccc(O)cc1`, the outcome was inactive.
As to `CN(C)c1ccc(N=NS(=O)(=O)O)cc1`, the result was inactive.
On the same count and under the same terms, the value for `CCCCC(CC)COC(=O)CCCCCCCCC(=O)OCC(CC)CCCC` (stereo not given) was “inactive”.
`CCOC(=O)c1ccc(C2CCC(NC[C@H](O)COc3ccc(O)c(NS(C)(=O)=O)c3)CC2)cc1` (stereo not given in full): the half-maximal activity concentration (AC50) is 27.7 µM (active).
Regarding `Oc1ccc2c(c1)-c1ccccc1C2`, the outcome was inactive.
Consider `O=P(OC(CCl)CCl)(OC(CCl)CCl)OC(CCl)CCl`, for which the outcome was inactive.
The same measure, in the same setting: the value for `CC(C)CC(C)(O)C#CC(C)(O)CC(C)C` (stereo not given) was “inactive”.
For the compound `O=C(NS(=O)(=O)/C=C/c1ccccc1)c1ccc(F)cc1Cl`, the outcome was inactive.
In the case of `Clc1nc(Cl)c(Cl)c(Cl)c1Cl`, the half-maximal activity concentration (AC50) is 14.2 µM (active).
For the compound `CCCCC(CC)COC(=O)c1ccc(C(=O)OCC(CC)CCCC)cc1` (stereo not given), the outcome was inactive.
In the case of `Cc1[nH]cnc1C[C@H]1CCc2c(C)c3ccccc3n2C1=O`, the AC50 was 22.4 µM (active).
As for `CCCCCCCCO`, the outcome was inactive.
As for `O=c1n(CC2CO2)c(=O)n(CC2CO2)c(=O)n1CC1CO1` (stereo not given), the concentration at half-maximal activity (AC50) is 13.2 µM (active).
Regarding `CCOC(=O)COc1ccc2c(c1)CC(NCC(O)c1cccc(Cl)c1)CC2` (stereo not given), the AC50 was 32.1 µM (active).
`COCCOCCOCCOC`: the result was inactive.
Still for that read-out and setting: under `Cc1ccc(S(=O)(=O)O)cc1C` stands “inactive”; under `CC(C)=CCC/C(C)=C/CO`, “inactive”.
Same read-out and setting: under `CCNc1ccccc1` stands “inactive”.
Consider `CC/C(=C\C(=N/O)C(N)=O)C(C)[N+](=O)[O-]` (stereo not given), for which the outcome was inactive.
As to `CC[C@H](C)C(=O)O[C@H]1C[C@@H](C)C=C2C=C[C@H](C)[C@H](CC[C@@H]3C[C@@H](O)CC(=O)O3)[C@H]21`, the AC50 was 25.5 µM (active).
